Experiment [1] is described as follows: galactose survival enhancers in mitochondrial complex I cybrids – cell-based, galactose medium, ATP luminescence, primary screen (AID 1645843;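 active = z-score of at least 1.8 in each of two replicates, scored against plate mean and spread of sample wells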;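 note: positive z means more ATP and so rescue of galactose-driven cybrid death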). The conditions noted are these: complex I mutant cybrid cells, 72 h, stronger effect = higher value.
Experiment [2] can be described thus: growth inhibition, single agent or in combination, cell-based, chromothripsis tumors, cisplatin or BGB combos (AID 1671449).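 Note: cells exposed for 96 hours; 0% = vehicle DMSO and 100% = killing by high DMSO.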 The conditions noted are these: LFS_MB_P medulloblastoma cells.
The nature of experiment [3]: growth inhibition, single agent and combos, cell-based, chromothripsis tumors, cisplatin or BGB combos (AID 1671450).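 Note: cells exposed to compound for four days; 0% = vehicle DMSO and 100% = cell killing by high DMSO.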 The conditions noted are these: HDN33 neuroblastoma cells, stronger effect = higher value.
The nature of experiment [4]: growth inhibition, single agents and combos, ICB984, cell-based, cisplatin or BGB combos, synergistic combos for chromothripsis tumors (AID 1671451; call rule not given here;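 note: cells exposed for 96 hours before readout; 0% = vehicle DMSO and 100% = killing by high DMSO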). The note with it: ICB984 medulloblastoma cells, drug combinations, stronger effect = higher value.
The nature of experiment [5]: growth inhibition, single agents and combos, LFS_MB_1R, cell-based, cisplatin or BGB combos, synergistic combos for chromothripsis tumors (AID 1671452).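 Note: cells exposed for 96 hours before readout.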 The note with it: LFS_MB_1R medulloblastoma cells, stronger effect = higher value.
The nature of experiment [6]: growth inhibition, single agents and combos, HTB85, cell-based, BGB or cisplatin IC20 combos, synergistic combos for chromothripsis tumors (AID 1671453).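 Note: cells exposed for 96 hours before readout; 0% = vehicle DMSO and 100% = high DMSO killing control.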 The conditions noted are these: HTB85 osteosarcoma cells, drug combinations, stronger effect = higher value.
A short description of experiment [7]: growth inhibition, single agents and combos, CRL2098, cell-based, BGB or cisplatin IC20 combos, synergistic combos for chromothripsis tumors (AID 1671454).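 Note: cells exposed for 96 h before readout; 0% = vehicle DMSO and 100% = killing by high DMSO.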 The conditions noted are these: CRL2098 osteosarcoma cells, drug combinations, stronger effect = higher value.
A short description of experiment [8]: growth inhibition, single agents and combos, HD-MB03, cell-based, BGB or cisplatin IC20 combos, synergistic combos for chromothripsis tumors (AID 1671455; in the data active = inhibition above about 83%;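 note: 0% = vehicle DMSO and 100% = high DMSO as cytotoxic control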). The conditions noted are these: HD-MB03 medulloblastoma cells, stronger effect = higher value.
Experiment [9] is described as follows: growth inhibition, single agents and combos, UWB1.289, cell-based, BGB or cisplatin combos, synergistic combos for chromothripsis tumors (AID 1671456).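 Note: cells exposed to compound for four days; 0% = vehicle DMSO and 100% = killing by high DMSO.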 The conditions noted are these: UWB1.289 ovarian carcinoma cells, stronger effect = higher value.
Experiment [10] can be described thus: growth inhibition, single agents and combos, LFS_MB_2R, cell-based, cisplatin combos, synergistic combos for chromothripsis tumors (AID 1671457).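 Note: cells exposed to compound for four days before readout.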 The note with it: LFS_MB_2R medulloblastoma cells, stronger effect = higher value.
Experiment [11] can be described thus: growth inhibition, MDA-MB-436, cell-based, BGB or cisplatin combos, synergistic combos for chromothripsis tumors (AID 1671458; call rule not given here;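 note: cells exposed for 96 hours; 0% = vehicle DMSO and 100% = killing by high DMSO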). The conditions noted are these: MDA-MB-436 breast carcinoma growth inhibition, drug combinations, stronger effect = higher value.
Experiment [12] can be described thus: UWB1.289_BRCA1 ovarian cancer growth, cell-based, BGB or cisplatin combinations (AID 1671459). The note with it: UWB1.289 BRCA1 ovarian carcinoma, drug combinations, stronger effect = higher value.
The nature of experiment [13]: drug combination toxicity in non-malignant astrocytes – cell-based, BGB or cisplatin IC20 combos, cytotoxicity control for chromothriptic childhood tumor combination screen (AID 1671460).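 Note: cells exposed to compounds for 96 hours before viability readout; 0% = vehicle and 100% = killing control.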 The conditions noted are these: Human astrocytes, viability inhibition, drug combinations, at 0.5 µM, stronger effect = higher value.
A short description of experiment [14]: BT084 cell growth, single and combined drugs, ICGC_MB145, cisplatin and BGB IC40 combos (AID 1671461).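 Note: cells exposed to drugs for 96 hours; 0% = vehicle DMSO and 100% = high DMSO full killing control.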 The note with it: BT084 medulloblastoma cells, drug combinations, stronger effect = higher value.
The nature of experiment [15]: RCMB18 cell growth, single agent and combined, cisplatin and BGB IC40 combos (AID 1671462).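 Note: cells exposed to compound for four days.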 The note with it: RCMB18 medulloblastoma cells, stronger effect = higher value.
Experiment [16] can be described thus: CRL1545 cell growth, single agent and combined, cisplatin and BGB IC20 combos (AID 1671464).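 Note: cells exposed to compound for 96 hours before readout; 0% = vehicle DMSO and 100% = high DMSO killing control.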 The note with it: CRL1545 osteosarcoma cells, stronger effect = higher value.
[17] abbreviates: measured here: combination with BGB IC40, at 0.05 µM.
Setting [18] is: measured here: with BGB IC20 combination, at 0.5 µM.
[19] abbreviates: measured here: with cisplatin IC20 combination, at 0.5 µM.
Where [20] appears, read: measured here: combination with cisplatin, at 0.5 µM.
The mark [21] stands for this setting: measured here: combination with cisplatin, at 5 µM.

Structures are written as SMILES. Where “and” joins values, the source holds several entries; their conditions need not be identical. Equal entries are not always repeated. Calls of active or inactive are those of the source. Cut-off read from the data, not from the text of the source, unless noted: active = inhibition above about 80%; inactive = the rest.

Four compounds from PubChem BioAssay can be followed below.

Take `Cc1ccccc1C1CCCN(C(=O)CCC(C)C)C1` (stereo unspecified): in experiment [1], the z-score is -0.255 (inactive).
Same read-out and setting: as for `Cc1sc2ncnc(N3CCC(Cn4cc(C(C)(C)N)nn4)CC3)c2c1C`, the figure is -0.55 (inactive).
The inhibition is the change of the read-out against control, counted positive when it falls. Regarding `O=c1[nH]c(=S)[nH]c(/N=C/c2ccccc2)c1N=Cc1ccccc1`, the inhibition was 10.8% (inactive) and -1.11% (inactive) in experiment [2] (at 0.5 µM, stronger effect = higher value); 7.44% and 1.3% in [2] (measured here: combination with BGB IC20, at 0.005 µM); -16.5% and -26.2% in [2] (measured here: combination with BGB IC40, at 0.005 µM); 0.419% and 2.63% in experiment [2] (setting [17]); 24.4% and -35.7% in [2] (measured here: combination with cisplatin, at 0.5 µM, stronger effect = higher value); -12.6% and -19.3% in experiment [2] (measured here: combination with cisplatin, at 5 µM, stronger effect = higher value). For the same compound, the inhibition is -34% and -42.2% in experiment [3] (BGB combo, at 5 µM); -32.1% (inactive) and -19.5% (inactive) in [3] (at 0.5 µM); -21.4% and -48.2% in experiment [3] (cisplatin combo, at 5 µM); -30.4% and -16.3% in experiment [3] (setting [18]); -42.2% and -15.7% in [3] (setting [19]); -37.4% and -37% in experiment [3] (single agent, at 5 µM). Moreover, the inhibition in [4] (BGB IC20 combo, at 0.005 µM) was 1.63% and -15.3%; in [4] (BGB IC40 combo, at 0.005 µM), -50.4% and 4.14%; in experiment [4] (BGB IC40 combo, at 0.05 µM) it was -19.4% and -32.8%; in experiment [4] (at 0.5 µM), -11.2% (inactive) and -6.96% (inactive); in [4] (cisplatin combo, at 0.05 µM), -22.8% and -39.7%; in [4] (cisplatin combo, at 0.5 µM), -24.4% and 3.72%. Besides, the inhibition was -19.7% and -8.53% in experiment [4] (cisplatin combo, at 5 µM); -28.4% and -9.24% in experiment [4] (measured here: 5 uM single agent, at 5 µM); -24.3% (inactive) and -5.83% (inactive) in experiment [5] (at 0.5 µM); -16.1% and -5.8% in experiment [5] (setting [17]); -52.1% and -29.6% in experiment [5] (setting [20]); -67.9% and -16.8% in experiment [5] (setting [21]). For the same compound, the inhibition in experiment [6] (at 0.5 µM) is -24.2% (inactive) and -31.7% (inactive); in [6] (measured here: with BGB IC20, at 0.5 µM) it was -36.7% and -29.2%; in [6] (measured here: with BGB IC20, at 5 µM) it was -72.3% and -10.6%; in experiment [6] (measured here: with cisplatin IC20, at 0.5 µM), -17.7% and -30.3%; in experiment [6] (measured here: with cisplatin IC20, at 5 µM) it was -46.1% and -5.16%; in [6] (single agent, at 5 µM), -26.4% and -23.9%. Also, the inhibition was -71.1% (inactive) and -62.3% (inactive) in experiment [7] (at 0.5 µM); -91.5% and -60.8% in [7] (measured here: combination with BGB at IC20, at 0.5 µM); -66.2% and -85.1% in experiment [7] (measured here: combination with cisplatin at IC20, at 0.5 µM); -16.3% (inactive) and -12.6% (inactive) in [8] (at 0.5 µM); -14.6% and -13.1% in experiment [8] (measured here: combo with BGB at IC20, at 0.5 µM); -24.1% and -18.2% in [8] (measured here: combo with cisplatin at IC20, at 0.5 µM). Further, the inhibition in experiment [9] (at 0.5 µM) is -10.1% (inactive) and -11.6% (inactive); in [9] (measured here: inhibition with BGB combination, at 0.05 µM), -8.71% and -6.64%; in experiment [9] (measured here: inhibition with cisplatin combination, at 0.05 µM) it was -18.2% and -17.6%; in experiment [10] (at 0.5 µM), -2.17% (inactive) and -7.03% (inactive); in experiment [10] (setting [20]), 4.09% and -15.4%; in experiment [10] (setting [21]) it was -75.4% and -34.5%. Also, the inhibition is -13.4% (inactive) and -8.5% (inactive) in [11] (at 0.5 µM); -4.77% and -3.51% in [11] (measured here: BGB combination, at 0.5 µM); -0.125% and 9.68% in [11] (measured here: BGB combination, at 5 µM); -26% and -20.1% in experiment [11] (measured here: cisplatin combination, at 0.5 µM); -13.5% and -24.6% in experiment [11] (measured here: cisplatin combination, at 5 µM); -20.1% and -21% in [12] (BGB combination, concentration series, at 5 µM). For the same compound, the inhibition in [12] (at 0.5 µM) was -11.1% (inactive) and -17.6% (inactive); in [12] (cisplatin combination, concentration series, at 5 µM) it was -0.543% and -15.8%; in experiment [13], -14.7% (inactive) and -11.3% (inactive); in [13] (measured here: combo with BGB IC20) it was -6.75% and -6.18%; in experiment [13] (measured here: combo with cisplatin IC20), -39.7% and -17.5%; in experiment [14] (at 0.5 µM), -0.252% (inactive) and 5.93% (inactive). For the same compound, the inhibition in experiment [14] (cisplatin combination, at 0.5 µM) was -5.14% and -7.54%; in experiment [14] (cisplatin combination, at 5 µM), -2.96% and -198%; in [14] (measured here: BGB IC40 combination 0.05 uM, at 0.05 µM), 11.6% and -6.05%; in [14] (single agent, at 5 µM) it was -8.91% and -10.5%; in experiment [15] (at 0.5 µM) it was -27.2% (inactive) and -2.36% (inactive); in experiment [15] (cisplatin combo, at 5 µM) it was -73.6% and -65.6%. Moreover, the inhibition in experiment [15] (measured here: BGB IC40 combination, at 0.05 µM) was -4.14% and 6.35%; in experiment [15] (setting [20]), -76.9% and 2.66%; in [15] (single agent, at 5 µM), -10.2% and -0.506%; in [16] (at 0.5 µM), -63.6% (inactive) and -4.77% (inactive); in experiment [16] (setting [18]), -46.4% and -22.1%; in experiment [16] (setting [19]), -76% and 2.34%. Moreover, the inhibition in experiment [16] (single agent, at 0.05 µM) is -68.7% and -41.2%; in [16] (single agent, at 5 µM), -27.1% and -36.4%.
`CC(C)=CCC/C(C)=C/CNCCCc1ccncc1`: in [1], the z-score is -0.52 (inactive).
